KDM4E inh: inhibitors of human JMJD2E histone demethylase; JMJD2E catalytic domain, FDH-coupled NADH fluorescence (FDH is formaldehyde dehydrogenase); Potency, µM (titrated, usually from 57.1 µM), for the others: top-dose activity change, negative = inhibition, most hits filed as inhibitors; B2RXH2; hit rate 1.6% among 230,000; active means well fitted inhibition curve with a large enough effect, not every such curve was filed as active; inconclusive means small, poorly fitted or top-dose-only effect, or another doubt; inactive means no such curve, though single readings can be large or run the other way;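 further: potency means the concentration at half of the fitted maximal effect; 0% = wells with enzyme and -100% = buffer wells without enzyme; nearly all actives have a fitted effect of over 50% in size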
ALDH1A1 inh: ALDH1A1 (human) enzyme inhibition; P00352; Purified ALDH1A1, NADH fluorescence, propionaldehyde substrate; Potency, µM (highest dose often 75.3 µM), for the others: at the top dose activity, negative = inhibition, usual class: inhibitors; hit rate 7.3% among 220,000; active means well fitted inhibition curve with a large enough effect, not every such curve was filed as active; inconclusive means small, poorly fitted or top-dose-only effect, or another doubt; inactive means no such curve, though single readings can be large or run the other way;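 further: potency means the concentration at half of the fitted maximal effect; plate controls were no enzyme wells and a reference inhibitor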
HTT ATP protect: cytoprotection in Huntington HTT-Q103 PC12 cell model. PC12 HTT-Q103 induced, cytoprotection, ATP luminescence, 40 h. Potency, µM (titrated, usually from 56.4 µM), inactives show cytoprotection (ATP increase), most hits filed as activators. hit rate 0.14% among 230,000; further: potency means the concentration at half of the fitted maximal effect; % of control where 0% means no effect; nearly all actives have a fitted effect of over 45% in size
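Compounds were screened for protection of PC12 cells against cell death after tebufenozide induction (100 nM final) of mutant Huntingtin exon 1 (Q103) fused to GFP.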
HPGD inh: inhibitors of human 15-hydroxyprostaglandin dehydrogenase (HPGD); AID 894; purified HPGD, NADH fluorescence kinetic, PGE2 substrate; Potency, µM, for inactives: at the highest dose activity change, negative = inhibition, hits mostly inhibitors; hit rate 4.3% among 150,000; P15428; active means well fitted inhibition curve with a large enough effect, not every such curve was filed as active; inconclusive means small, poorly fitted or top-dose-only effect, or another doubt; inactive means no such curve, though single readings can be large or run the other way; further: potency means the concentration at half of the fitted maximal effect; on the % scale 0 is the no-effect control and ±100 the full control effect
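NADH formation kinetics: reaction with 30 uM PGE2 and 1 mM NAD+ (final), 20 nM enzyme, Tris-HCl pH 8 with Tween 20, after 15 min compound preincubation at room temperature. Fluorescence change, last versus first of five reads.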
CBFb-RUNX1 inh: blocks binding between human CBF-beta and RUNX1; Q01196+Q13951; AlphaScreen CBFb-His/RUNX1-biotin binding, biochemical; Potency, µM (top dose mostly 59.8 µM), without a hit: at the top dose activity, negative = inhibition, usual class: inhibitors; 230,000 tested, under 10 active; further: % of control where 0% means no effect
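Proteins preincubated together for 20 min at RT before compound addition; 15 min later, nickel and streptavidin beads were added and left 90 min prior to AlphaScreen measurement.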
HTT aggregate: mutant huntingtin aggregation inhibition; Potency, µM (top dose mostly 46.1 µM), inactives show top-dose activity change, negative = inhibition, usual class: inhibitors; hit rate 1.1% among 220,000; PC12 HttQ103-GFP aggregates, Acumen cytometry, 40 h; AID 1688; further: potency means the concentration at half of the fitted maximal effect; on the % scale 0 is the no-effect control and ±100 the full control effect; nearly all actives have a fitted effect of over 60% in size
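Inducible Q103 Huntingtin exon 1–GFP PC12 line, 1500 cells/well in phenol red free DMEM with 5% equine and 5% calf serum. Tebufenozide 100 nM induced expression; compounds titrated; aggregates quantified by cytometry.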
Starred values were filed as active, the others as inactive; ? = inconclusive; / = not tested or not shown; [ ] = dose if it differs, or a comment. In the library only some 9.8% were active in any assay of this set; here they are far more common. Unless noted, the call rests on the fitted dose curve; in most records, active means well fitted curve in the direction sought with a large enough effect; inconclusive means small, poorly fitted or top-dose-only effect, or another doubt; inactive means no such curve, though single readings can be large; an effect the other way counts as inactive or inconclusive.

SMILES	KDM4E inh	ALDH1A1 inh	HTT ATP protect	HPGD inh	CBFb-RUNX1 inh	HTT aggregate
O=[N+]([O-])c1cccc(CSc2ncnc3ccccc23)c1	-7.2%	22.4µM*	2.24µM*	/	-29.8%	14.6%
CCN1C(=O)[C@H]2[C@H]3[C@H](O)[C@H](O)C/C(=N/NC(=O)OCc4ccccc4)[C@@H]3CC[C@@H]2C1=O	/	13.9%[13.5 µM]	-0.6%[10 µM]	/	6.9%[13.1 µM]	/
BrC(/C=C\c1ccccc1)=N/Nc1nc(N2CCOCC2)nc(N2CCOCC2)n1	-22.5%	-6.2%	15.3%[10 µM]	/	1.8%	2.1%[9.22 µM]
CCOC(=O)c1c(NC(=O)CC)sc(C(=O)N2CCCCC2)c1C	7.7%	?	-35.8%	28.2µM*	-4.5%	-11.5%
Cc1ccc(C(c2nnnn2Cc2ccccc2)N2CCN(Cc3ccccc3)CC2)cc1 (stereo not given)	-1.5%	22.4µM*	-9.0%[1.9 µM]	0.4%	3.3%	-7.9%
CN(CC(=O)Nc1ccc(N2CCOCC2)cc1)CC(=O)Nc1ccc(N2CCOCC2)cc1	7.0%	/	11.8%[10 µM]	/	-24.7%	-23.8%[9.22 µM]
CCN1CCc2c(sc(NC(=S)NC(=O)c3ccccc3)c2C#N)C1	-7.1%	?	-19.4%	-26.6%	-7.5%	6.9%
CN(Cc1ccco1)S(=O)(=O)c1ccc2c(c1)CCN2C(=O)CCC(=O)O	1.7%	10.4%	/	14.1µM*	5.5%	0.1%
O=c1c2cc(NC(=S)NCc3cccnc3)ccc2nc2n1CCCCC2	?	?	-73.5%	/	4.3%	7.6%
COc1ccc(OC)c(/C=N/NC(=O)c2ccc(=O)[nH]n2)c1	4.1%	/	6.4%[10 µM]	/	-7.2%	-11.4%[9.22 µM]
COc1ccc(CNC(=O)C(c2cccs2)N(Cc2ccco2)C(=O)Cc2cccs2)cc1 (stereo not given)	14.7%	2µM*	-0.7%[10 µM]	-16.9%	?	?
CCN(CC)S(=O)(=O)c1cccc(NC(=O)COC(=O)/C=C/c2ccco2)c1	2.2%	25.1µM*	-0.7%[10 µM]	-12.6%	2.1%	-8.0%[9.22 µM]
COC(=O)c1cc(Br)c(=O)n(Cc2ccco2)c1	4.2%	5.4%	12.5%	-4.1%	6.3%	-16.4%
O=C(CN(Cc1ccc2c(c1)OCO2)C(=O)CNS(=O)(=O)c1ccccc1)NCc1ccco1	0.6%	4.47µM*	5.0%[1.9 µM]	-8.7%	-0.1%	-7.3%
O=C(c1ccc(C#CC2(O)CCCCC2)cc1)N1CCOCC1	1.2%	-11.3%	-6.8%	14.1µM*	-2.1%	-7.2%
COC(=O)C1=C(C(=O)OC)[C@@H]2Nc3ccccc3[C@@]23C[C@@H](C(=O)OC)N(S(=O)(=O)c2c(C)noc2C)C3=N1	3.0%[11.4 µM]	?	-7.6%[10 µM]	-0.2%	-0.4%[13.1 µM]	/
COc1ccc(OC)c(NC(=O)C2CCN(C(=O)c3cccs3)CC2)c1	2.9%	1.5%	/	/	3.8%	/
COC(=O)[C@@H](NC(=O)O[C@@H]1C(=O)c2cc(OC)ccc2O[C@H]1c1ccc(OC)c(Br)c1)C(C)C	?	-7.2%	-12.1%	-18.8%	7.4%	/
CC(=O)C1=C(S(=O)(=O)c2ccc(C)cc2)CS(=O)(=O)C1	14.1µM*	1.26µM*	-2.2%	/	6.3%	18.2%[9.22 µM]
CS(=O)(=O)Nc1nnc(SCC(=O)N(c2ccccc2)c2ccccc2)s1	2.9%	31.6µM*	15.5%[10 µM]	-16.9%	10.2%	-9.6%
CC1CCCCC1NC(=O)c1cn(C)c2ccc(S(=O)(=O)N3CCCC3)cc2c1=O (stereo not given)	2.3%	12.6µM*	6.2%	-1.9%	12.0%	4.2%
C[n+]1nc(Nc2cccc3ccccc23)sc1-c1ccc(C(=O)O)cc1	8.91µM*	/	3.6%[10 µM]	/	-1.9%	17.3%[9.22 µM]
COC(=O)C#CC(=O)OC	/	/	/	/	-2.3%	/

Source: PubChem BioAssay
